The results in this text go back to PubChem BioAssay (NCI).

The panel holds about 83,000 compounds, 20% with a hit somewhere; the sample as a whole holds those more often.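 Single-concentration screen, 48 h exposure, 96-well plates. Endpoint: percent growth. Below 10 = active.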 Unmarked numbers belong to inactive results. Activity calls are given as the source filed them.

For the first assay, the system named is RPMI-8226 leukemia. Nature of the assay: NCI-60 one-dose screen, 48 h (100 = growth as untreated, 0 = no growth, -100 = all killed). The following applies: 10 µM unless noted.
Turning to `COc1ccc(-c2oc3cc(O)c(OC)c(O)c3c(=O)c2OC)cc1O`, the growth is 12.3%.
`c1ccc(-c2nnc(Nc3nnc(-c4ccccc4)s3)s2)cc1`: the growth was 87.8%.
The same measure, in the same setting: the figure for `CCN1CCN(c2cc(-c3cn[nH]c3-c3cc(C)cc(OC)c3)nc(-c3cccnc3)n2)CC1` is 86.2%; for `CCCn1cnc2c1c(=O)n(CCCCC(C)=O)c(=O)n2C` it is 101%.
Same read-out and setting: the figure for `O=C1C2C3C=CC(O3)C2C(=O)N1Nc1ccccc1` (centres undefined) is 108%; for `O=C(Nc1ccncc1)C(=O)c1cn(S(=O)(=O)c2cccc(F)c2)c2ccccc12` it is 30.1%.
As for `COc1ccc(-c2csc(NC(=O)c3cc(OC)c(OC)c(OC)c3)n2)cc1`, the growth is 92.7%.
Turning to `CCC1=C(c2ccc(OC)cc2)C(C)(C)Oc2cc(O)c(CN3CCCC3)cc21`, the growth was 57.5%.
Take `CCOc1nc(-c2ccccc2)cc2c(O)c(-c3nnco3)[nH]c(=O)c12`: the growth was 48.3%.
The same measure, in the same setting: the figure for `C=C1CC[C@@H]2[C@](C)(COC(C)=O)[C@H](OC(C)=O)CC[C@@]2(C)[C@@H]1CC(Nc1ccc(S(=O)(=O)Nc2cc(C)on2)cc1)C1=CCOC1=O` (some centres undefined) is -15.2% (active); for `COc1ccc(C2=NN(C(=O)c3cc(OC)c(OC)c(OC)c3)C(c3ccc(C#N)cc3)C2)cc1OC` (centres undefined) it is 60.8%; for `O=C1/C(=N/O)CCc2ccccc21` it is 72.9%.
On the same count and under the same terms, the figure for `O=C(/C=C/c1cccnc1)NCCCCC1CCCN(C(=O)c2ccccc2)C1` (centres undefined) is 36.9%.
For `COc1ccc(Nc2ccnc(NCCCNc3ccnc4cc(Cl)ccc34)n2)cc1`, the growth is -60.5% (active).
Same read-out and setting: the figure for `COc1ccc2nc(NC(=O)c3cc(-c4ccc(F)cc4)n4nc(-c5ccccc5)cc4n3)sc2c1` is 83.5%; for `COc1cc(/C=C/C(=O)N2CCN(C(=O)/C=C/c3ccccc3)CC2)cc(OC)c1OC` it is 95.5%; for `O=C1C[C@@H]2/C(=C(O)\C=C\c3ccccc3)C(=O)C=C[C@@H]2O1` it is 32.5%.
In the case of `COc1cc(/C=C/c2nnc(-c3cc(-c4ccccc4)n[nH]3)o2)cc(OC)c1OC`, the growth is 83%.
Same read-out and setting: the figure for `O=[N+]([O-])c1ccc2c(c1)S(=O)c1cc([N+](=O)[O-])ccc1N2` is 103%; for `C/C(=C\CCc1ccoc1)CC/C=C(\C)CCCN1CCC(CO)CC1` it is 3.35% (active).
Still for that read-out and setting: the figure for `O=C1/C(=C/c2ccc([N+](=O)[O-])o2)Oc2ccc(Cl)cc21` is -11.3% (active); for `COc1cc(C2NC(c3ccc(Cl)cc3)C(C)/C(=N/NC(N)=S)C2C)cc(OC)c1OC` (centres undefined) it is 74.2%; for `CCC(CC)NCCCCCNc1cc(OC)cc2cccnc12` it is 115%.
On the same count and under the same terms, the figure for `CCOc1nc(-c2ccccc2)cc2c(O)c(C(=O)n3nc(C)cc3C)[nH]c(=O)c12` is 103%.
With `O=C(/C(=N/O)S(=O)(=O)c1ccccc1)c1cccs1`, the growth is 101%.
The same measure, in the same setting: the figure for `COc1cc(C2NC(c3ccc(Cl)cc3)C(C)C(=NC(=O)c3cnccn3)C2C)cc(OC)c1OC` (centres undefined) is 79.4%.
The same measure, in the same setting: the figure for `COc1ccc2c(c1)C(=O)/C(=C/c1ccc([N+](=O)[O-])s1)O2` is -12% (active); for `COc1cc(C(=O)/C=C/c2cccnc2Nc2ccccc2)cc(OC)c1OC` it is -40.3% (active); for `CCCCn1c(Cc2ccc(Cl)cc2)nc2cc(OC)c(OC)cc2c1=O` it is 23.4%.
For `OCCOc1c(Cl)cc(Cl)cc1Cl`, the growth was 119%.
On the same count and under the same terms, the figure for `COc1ccc2nc3cc(Cl)ccc3c(N3CCN(c4ccnc(Nc5ccc(F)cc5)n4)CC3)c2c1` is 63.4%; for `COc1ccc(-c2cc(Cc3cccs3)c(=O)n(Cn3ccc4ccccc43)n2)cc1` it is 88%.
In the case of `CCc1[nH]nc(-c2ccc(OC)cc2)c1-c1ccccc1OCCN(CC)CC`, the growth was 97.5%.
On the same count and under the same terms, the figure for `COc1ccc(-c2cc(C(=O)Nc3nc4cc(C)c(C)cc4s3)nc3cc(-c4ccccc4)nn23)cc1OC` is 88%; for `Nc1ccc2c3c(cccc13)-c1ccccc1-2` it is 33.9%.
As for `COc1cccc(-c2nnc(N)o2)c1`, the growth is 109%.
As for `COc1cc2c(cc1OCCCOc1ccc(-c3cc4ccccc4c4ccccc34)cc1)N=C[C@@H]1CCCN1C2=O`, the growth was 0.228% (active).

In the next assay the test system is OVCAR-8 ovarian. The assay is described as above. The following applies: 10 µM unless noted.
On to `COc1ccc(-c2oc3cc(O)c(OC)c(O)c3c(=O)c2OC)cc1O`, for which the growth was 25.3%.
On to `c1ccc(-c2nnc(Nc3nnc(-c4ccccc4)s3)s2)cc1`, for which the growth was 103%.
The same measure, in the same setting: the figure for `CCN1CCN(c2cc(-c3cn[nH]c3-c3cc(C)cc(OC)c3)nc(-c3cccnc3)n2)CC1` is 79.6%.
Regarding `CCCn1cnc2c1c(=O)n(CCCCC(C)=O)c(=O)n2C`, the growth was 98.3%.
The same measure, in the same setting: the figure for `O=C1C2C3C=CC(O3)C2C(=O)N1Nc1ccccc1` (centres undefined) is 105%; for `O=C(Nc1ccncc1)C(=O)c1cn(S(=O)(=O)c2cccc(F)c2)c2ccccc12` it is 45%; for `COc1ccc(-c2csc(NC(=O)c3cc(OC)c(OC)c(OC)c3)n2)cc1` it is 97.2%.
On to `CCC1=C(c2ccc(OC)cc2)C(C)(C)Oc2cc(O)c(CN3CCCC3)cc21`, for which the growth was 95.4%.
For the compound `CCOc1nc(-c2ccccc2)cc2c(O)c(-c3nnco3)[nH]c(=O)c12`, the growth was 30.6%.
As for `C=C1CC[C@@H]2[C@](C)(COC(C)=O)[C@H](OC(C)=O)CC[C@@]2(C)[C@@H]1CC(Nc1ccc(S(=O)(=O)Nc2cc(C)on2)cc1)C1=CCOC1=O` (some centres undefined), the growth was 16.1%.
Regarding `COc1ccc(C2=NN(C(=O)c3cc(OC)c(OC)c(OC)c3)C(c3ccc(C#N)cc3)C2)cc1OC` (centres undefined), the growth is 32.8%.
Still for that read-out and setting: the figure for `O=C1/C(=N/O)CCc2ccccc21` is 95.6%; for `O=C(/C=C/c1cccnc1)NCCCCC1CCCN(C(=O)c2ccccc2)C1` (centres undefined) it is 22%; for `COc1ccc(Nc2ccnc(NCCCNc3ccnc4cc(Cl)ccc34)n2)cc1` it is 5.52% (active).
On the same count and under the same terms, the figure for `COc1ccc2nc(NC(=O)c3cc(-c4ccc(F)cc4)n4nc(-c5ccccc5)cc4n3)sc2c1` is 53.5%; for `COc1cc(/C=C/C(=O)N2CCN(C(=O)/C=C/c3ccccc3)CC2)cc(OC)c1OC` it is 98.1%; for `O=C1C[C@@H]2/C(=C(O)\C=C\c3ccccc3)C(=O)C=C[C@@H]2O1` it is 8.54% (active).
On to `COc1cc(/C=C/c2nnc(-c3cc(-c4ccccc4)n[nH]3)o2)cc(OC)c1OC`, for which the growth was 80.8%.
As to `O=[N+]([O-])c1ccc2c(c1)S(=O)c1cc([N+](=O)[O-])ccc1N2`, the growth is 101%.
Same read-out and setting: the figure for `C/C(=C\CCc1ccoc1)CC/C=C(\C)CCCN1CCC(CO)CC1` is 77.7%.
Take `O=C1/C(=C/c2ccc([N+](=O)[O-])o2)Oc2ccc(Cl)cc21`: the growth is -14.9% (active).
Same read-out and setting: the figure for `COc1cc(C2NC(c3ccc(Cl)cc3)C(C)/C(=N/NC(N)=S)C2C)cc(OC)c1OC` (centres undefined) is 87.3%; for `CCC(CC)NCCCCCNc1cc(OC)cc2cccnc12` it is 93.5%.
On the same count and under the same terms, the figure for `CCOc1nc(-c2ccccc2)cc2c(O)c(C(=O)n3nc(C)cc3C)[nH]c(=O)c12` is 101%; for `O=C(/C(=N/O)S(=O)(=O)c1ccccc1)c1cccs1` it is 104%.
Still for that read-out and setting: the figure for `COc1cc(C2NC(c3ccc(Cl)cc3)C(C)C(=NC(=O)c3cnccn3)C2C)cc(OC)c1OC` (centres undefined) is 103%; for `COc1ccc2c(c1)C(=O)/C(=C/c1ccc([N+](=O)[O-])s1)O2` it is -5.24% (active); for `COc1cc(C(=O)/C=C/c2cccnc2Nc2ccccc2)cc(OC)c1OC` it is -31.3% (active).
Take `CCCCn1c(Cc2ccc(Cl)cc2)nc2cc(OC)c(OC)cc2c1=O`: the growth is 70.1%.
Still for that read-out and setting: the figure for `OCCOc1c(Cl)cc(Cl)cc1Cl` is 104%; for `COc1ccc2nc3cc(Cl)ccc3c(N3CCN(c4ccnc(Nc5ccc(F)cc5)n4)CC3)c2c1` it is 75.8%.
Still for that read-out and setting: the figure for `COc1ccc(-c2cc(Cc3cccs3)c(=O)n(Cn3ccc4ccccc43)n2)cc1` is 99.2%.
As for `CCc1[nH]nc(-c2ccc(OC)cc2)c1-c1ccccc1OCCN(CC)CC`, the growth was 107%.
Regarding `COc1ccc(-c2cc(C(=O)Nc3nc4cc(C)c(C)cc4s3)nc3cc(-c4ccccc4)nn23)cc1OC`, the growth is 110%.
On the same count and under the same terms, the figure for `Nc1ccc2c3c(cccc13)-c1ccccc1-2` is 99.1%; for `COc1cccc(-c2nnc(N)o2)c1` it is 98.7%.
In the case of `COc1cc2c(cc1OCCCOc1ccc(-c3cc4ccccc4c4ccccc34)cc1)N=C[C@@H]1CCCN1C2=O`, the growth is -6.49% (active).
